Source: PubChem BioAssay (Tox21)
“And” between values parts separate entries of the source, which are not always exact repeats. Equal entries are not always repeated. Records with an inconclusive call do not appear. A call without a number means that no potency is given here. The source made the active and inactive calls. Calls follow the shape of the dose curve; as a rule, active = well fitted cell-killing curve with a large enough effect in the repeat runs; inconclusive = weak or mixed curves, or effect the other way; inactive = no such curve, though single readings can be large or run the other way.

Experiment: qHTS assay to identify small molecule antagonists of the peroxisome proliferator-activated receptor gamma (PPARg) signaling pathway - cell viability counter screen (AID 743194); also: nearly all actives have a fitted effect of over 55% in size
Details: PPARg-bla HEK293H viability, CellTiter-Glo luminescence, 17 h; Potency: co-treated with 50 nM rosiglitazone unless noted; series mostly up to 62.6 µM
Text: U.S. Tox21 Program National Center for Advancing Translational Sciences [NCATS] NIH Chemical Genomics Center [NCGC] U.S. Environmental Protection Agency [EPA] National Institutes of Environmental Health Sciences [NIEHS] National Toxicology Program [NTP] U.S. Food and Drug Administration [FDA] Tox21 Assay Overview: The peroxisome proliferator-activated receptors (PPARs) are lipid-activated transcription factors of the nuclear receptor superfamily with three distinct subtypes namely PPAR alpha, PPAR delta (also called PPAR beta) and PPAR gamma (PPARg). All these subtypes heterodimerize with Retinoid X receptor (RXR) and these heterodimers regulate transcription of various genes. PPAR-gamma receptor (glitazone receptor) is involved in the regulation of glucose and lipid metabolism. To identify the compounds that activate PPAR-gamma signaling, GeneBLAzer PPAR gamma UAS-bla HEK293H cell line (Invitrogen, Carlsbad, CA, USA) containing a beta-lactamase reporter gene under the control of an Upstream Activator Sequence (UAS) was used to screen the Tox21 compound library. The cytotoxicity of the Tox21 compound library against the PPARg-bla cell line was tested in parallel by measuring the cell viability using CellTiter-Glo assay in the same wells.
Tox21 Assay Protocol Summary: PPARg-bla cells were dispensed at 3000 cells/5uL/well in 1536-well black wall/clear bottom plates using a Multidrop Combi (Thermo Fisher Scientific, Waltham, MA) dispenser. After the assay plates were incubated at 37 C and 5% CO2 for 5 h, 23 nL of compounds dissolved in DMSO, positive controls or DMSO only was transferred to the assay plate by a Pintool station (Kalypsys, San Diego, CA), followed by addition of 1ul Rosiglitazone (50 nM, final concentration in the wells). The assay plates were incubated at 37 C for 17 h, and then 1 uL of LiveBLAzerTM B/G FRET substrate was added using a Bioraptr Flying Reagent Dispenser (FRD) workstation (Beckman Coulter, Indianapolis, IN, USA). The assay plates were incubated at room temperature for 1 h and fluorescence intensity was measured by an Envision plate reader (PerkinElmer, Shelton, CT). For cell viability readout that measures cytotoxicity, 4 ul/well of CellTiter-Glo reagent was added into the assay plates using a Flying Reagent Dispenser. After 30 min incubation at room temperature, the luminescence intensity in the plates was measured using a ViewLux plate reader (PerkinElmer).
Potency is read from the fitted curve at half-maximal effect.

| SMILES | Potency |
| --- | --- |
| CCOP(=S)(OCC)OP(=S)(OCC)OCC | inactive |
| N#Cc1c(Cl)c(Cl)c(Cl)c(C#N)c1Cl | 2.41 µM (active) and 1.55 µM (active) |
| Nc1ccc([N+](=O)[O-])cc1N | inactive |
| CN(C)c1ccccc1 | inactive |
| COP(=S)(OC)SCn1nnc2ccccc2c1=O | inactive |
| Oc1ccc(Cl)cc1Cl | inactive |
| CC(C)Nc1nc(Cl)nc(NC(C)C)n1 | inactive |
| ClC(Cl)(Cl)c1ccccc1 | inactive |
| N#CCCCCC#N | inactive |
| CCOC(=O)c1ccccc1N | inactive |
| CS(=O)(=O)NC(=O)c1cc(Oc2ccc(C(F)(F)F)cc2Cl)ccc1[N+](=O)[O-] | inactive |
| OCCOCCO | inactive |
| O=[N+]([O-])c1ccc(Cl)c([N+](=O)[O-])c1 | 11.1 µM (active) and 9.77 µM (active) |
| O=NN1CCOCC1 | inactive |
| CC(C)(c1ccccc1)c1ccc(O)c(C(C)(C)c2ccccc2)c1 | 15.3 µM (active) and 19.5 µM (active) |
| COP(=S)(OC)Oc1ccc(Sc2ccc(OP(=S)(OC)OC)cc2)cc1 | inactive |
| CCCCCCCC[N+](C)(CCCCCCCC)CCCCCCCC | 7.75 µM (active) and 3.47 µM (active) and 5.49 µM (active) |
| CNC(=O)CSP(=S)(OC)OC | inactive |
| C=CC(=O)OCC(CC)(COC(=O)C=C)COC(=O)C=C | 28.3 µM (active) and 9.77 µM (active) |
| c1ccc(C2CO2)cc1 (stereo not given) | inactive |

| SMILES | Potency |
| --- | --- |
| CN(C)P(=O)(N(C)C)N(C)C | inactive |
| ClCc1ccccn1 | inactive |
| N#CC(c1ccccc1)c1ccccc1 | inactive |
| COc1ccc(CO)cc1 | inactive |
| c1ccc2c(c1)Nc1ccccc1S2 | inactive |
| [Cl-].[Cl-].[Cl-].[Fe+3] | inactive |
| O=P(OCCCl)(OCCCl)OCCCl | inactive |
| [CH3][Sn]([Cl])([Cl])[Cl] | inactive |
| O=NN(c1ccccc1)c1ccccc1 | inactive |
| CC(C)(c1ccc(OCC2CO2)cc1)c1ccc(OCC2CO2)cc1 (stereo not given) | 55.7 µM (active) |
| Clc1ccc(C(Cl)(Cl)Cl)cc1 | inactive |
| C=CC(Cl)CCl (stereo not given) | inactive |
| COc1ccc(O)c(C(C)(C)C)c1 | inactive |
| Brc1ccc(Br)cc1 | inactive |
| CCC/C=N/O | inactive |
| CCOP(=O)(OCC)OCC | inactive |
| COc1ccc(C=O)cc1OC | inactive |
| Nc1ncn[nH]1 | inactive |
| O=C(O)c1nn(Cc2ccc(Cl)cc2Cl)c2ccccc12 | inactive |
| CCNCC | inactive |
